# Source: the supplement of paper PMC10338343
# ± gives the standard deviation. Over roughly 5,500 sequences, “pre-steady-state target cleavage rate” has its median near 0.1; the highest 2% begin near 0.64. For the sample, the highest values were picked, then their nearest neighbours and some sequences at random.
# Test system: MIWI (PIWIL1) piRISC loaded with piRNA #2 (30 nt)
# Experiment: pre-steady-state target cleavage rate (min^-1); MIWI and MILI are mouse PIWI proteins and EfPiwi is from a freshwater sponge; tags in brackets are library labels; higher = faster piRNA-guided slicing of the target
# Settings: guide: piRNA #2 5'p-UUAGGUAACCCAGUAGAUCCAGAGGAAUUC; auxiliary factor: 500 nM mouse GTSF1
# Procedure: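 Cleave-'n-Seq: a library of target RNAs (target site embedded in constant flanks, ACAGCATTCCGCGTTAGTGATATCCG... 5' flank; DNA-blocked outside the site) at 0.1 nM was incubated with 1 nM active mouse MILI or MIWI piRISC (synthetic 5'-monophosphorylated piRNA guide) with or without 500 nM mouse GTSF1 at 33 °C for 1 min to 16 h. Uncleaved targets were sequenced and normalised to non-target controls, and the pooled three trials were fitted to a burst-and-steady-state model to give the pre-steady-state cleavage rate (min^-1; k3 is constrained to at most 1e-4). Sequence is the target site only; target names encode pairing extent (gX:gY) and contiguous / 1-mismatch / 2-mismatch / bulge geometry. Fits with R² ≤ 0 are excluded.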
row,Sequence,pre-steady-state target cleavage rate
1,CUUAAGGAGUGGAUCUACUGGGUUACCGAA,0.0437 ± 0.018
2,CUAUUCCUCACGAUCUACUGGGUUACCUAA,0.659 ± 0.042
3,CAAUUGCUCUGGAUCUACUGGGUUACCAAA,0.429 ± 0.071
4,CUUAUCCUCUGGAUCUACUCGGUUACCUAA,0.0981 ± 0.018
5,GAAUUCCUCACGAUCUACUGGGUUACCUAA,0.697 ± 0.051
6,GAAUUCCUCUGGAACUACUGGGUUACGUAA,0.657 ± 0.04
7,CUUAUCCUCUGGAUCUACUGAGUUACCUAA,0.779 ± 0.05
8,CAUUUCCUCUGGAUCUACUGGGUUACGUAA,0.622 ± 0.062
9,GAAUUCCUCUUGGAUCUACUGGGUUACCUAA,0.402 ± 0.042
10,GAAUUCCUCUGGAUCUACUGGGUUACCAUAA,0.383 ± 0.049
11,CUUAUCCUCUCGAUCUACUGCGUUACCUAA,0.636 ± 0.048
12,GAAUUCCUCGGAUCUACUGGGUUACCUAA,0.432 ± 0.08
13,CUAUUCCUCACCAUCUACUGGGUUACCUAA,0.384 ± 0.049
14,GAAUUCCUCUGGAUCUACUGGCAUACCUAA,0.00471 ± 0.003
15,CUUAUCCUCUGGAUCUACUGGGUUACCAUA,0.497 ± 0.069
16,CUUAACCUCUGGAUCUACUGUGUUACCUAA,0.597 ± 0.045
17,CAAUUCCUCUGCAUCUACUGCGUUACCUAA,0.666 ± 0.058
18,CAAUUCCUCUGGAAGUACUGGGUUACCUAA,0.651 ± 0.044
19,CUAUUCCACUGGAUCUACUGGGUUAGCUAA,0.16 ± 0.04
20,CAAUACCUCUGGAUCUACUGGGUUACCUAA,0.395 ± 0.06
21,GAAUUCCUCUGGAACUAGUGGGUUACCUAA,0.221 ± 0.027
22,CUUAUCCUCUGCAUCUACUGCGUUACCUAA,0.377 ± 0.032
23,CUAUUCCUCGGAUCUACUGGGUUACCUAA,0.447 ± 0.083
24,CUUUUCCUCUGGAUCUACUGGGUUACCAUA,0.437 ± 0.048

row,Sequence,pre-steady-state target cleavage rate
1,CUAUUCCUCCUGGAUCUACUGGGUUACCUAA,0.613 ± 0.06
2,CUAUUCCUCUGGAUCUACUGGGUUACCUAA [g2:g28:cont:t1A],0.388 ± 0.062
3,CUUAACCUCUCGAUCUACUGGCUUACCUAA,0.173 ± 0.016
4,CAAUUCCUCUUGGAUCUACUGGGUUACCUAA,0.358 ± 0.046
5,CUUUUCCUCUGGAUCUACUGGUUACCUAA,0.0817 ± 0.016
6,CUUUUCCUCUCGAUCUACUGGGUUUCCUAA,0.509 ± 0.058
7,CAAUUCCUCUCGAUCUACAGGGUUACCUAA,0.546 ± 0.038
8,CAAAUCCUCAGGAUCUACUGGGUUACCUAA,0.754 ± 0.059
9,CAAUUCCUCUGGAUCUACUCGGUUUCCUAA,0.0763 ± 0.028
10,CUUAAGGUAUGGAUCUACUGGGUUACCUAA,0.323 ± 0.035
11,CAAUACCUCUGGAUCUACUGGGUUACGUAA,0.567 ± 0.059
12,GAAUUCCUCUCGAUCUACUGGGUUAGCUAA,0.237 ± 0.052
13,CUAUGCCUCUGGAUCUACUGGGUUACCUAA,0.275 ± 0.037
14,GUAUACCUCUGGAUCUACUGGGUUACCUAA,0.642 ± 0.23
15,GAAUACCUCUGGAUCUACUGCGUUACCUAA,0.456 ± 0.04
16,CUUAACCUCUGGAACUACUGGGUUAGCUAA,0.103 ± 0.016
17,CUUAUCCUCUGGAUCUUCUGGGUUACCUUA,0.289 ± 0.053
18,CAUAACCUCUGGAUCUACUGGGUUACCUAA,0.234 ± 0.033
19,CUAUUCCUCUGGAUCUACUGGGUUAACUAA,0.349 ± 0.071
20,CAUUUCCUCUCGAUCUACUGGGUUACCUAA,0.808 ± 0.052
21,CAAUUCCUGUGGAUCUACUGGGUUACGUAA,0.428 ± 0.075
22,CUAUUCCUCCGGAUCUACUGGGUUACCUAA,0.697 ± 0.12
23,CAAUUGCUCUGGAUCUACUGGGUUACCUUA,0.212 ± 0.048
24,CUUAAGGUCUGGAUCUUCUGGGUUACCAAA,0.0379 ± 0.015

row,Sequence,pre-steady-state target cleavage rate
1,CAAUUCCUCUGGAUCUACUGAGUUACCUAA,0.869 ± 0.075
2,GAAUUCCUCUCGAUCAACUGGGUUACCUAA,0.63 ± 0.051
3,CUAUUCCUCUCCUUCUACUGGGUUACCUAA,0.569 ± 0.049
4,CUAAUCCUCUGGAUCUACUGGGUUACGUAA,0.66 ± 0.052
5,CUUAAGGGCUGGAUCUACUGGGUUACCUAA,0.159 ± 0.037
6,CUAUUCCUCUGGAUCUACUGCGUUACGUAA,0.539 ± 0.08
7,CUUUUCCUCUGGAUCUACUGCGUUACCUAA,0.527 ± 0.057
8,CAAUUCCUCUCGAUCUACUGGGUUACCUUA,0.69 ± 0.056
9,CUUAUCCUCUGGAUCUACUGGGUUACGUAA,0.684 ± 0.049
10,CAAUUCCUCACCAUCUACUGGGUUACCUAA,0.573 ± 0.069
11,GAAUUCCUCUGGAAGUACUGGGUUACCUAA,0.511 ± 0.047
12,CAAUUCCUCGGAUCUACUGGGUUACCUAA,0.47 ± 0.087
13,GAAUUCCUCUGGAUCUACUGAGUUACCUAA,0.67 ± 0.046
14,CUUAUGCUCUGGAUCUACUGGGUUACCUAA,0.124 ± 0.02
15,CAAAUCCUCUGGAUCUACUGGGUUACCUAA,0.47 ± 0.069
16,CUUAACCUCUCGAUCUACUGGGUUACCUUA,0.373 ± 0.034
17,CUUAACCUCUGGAUCUACUCGGUUACCUUA,0.052 ± 0.011
18,CUAUUCCUCUGGAUUUACUGGGUUACCUAA,0.529 ± 0.048
19,CUUAAGGUCUGGAUCUACUGGGUUACCAUA,0.203 ± 0.029
20,CUUAAGGUCUGGAACUACUGGCUUACCUAA,0.027 ± 0.022
21,CUUAUCCUCUCGUUCUACUGGGUUACCUAA,0.41 ± 0.039
22,CUAUUCCACUCGAUCUACUGGGUUACCUAA,0.703 ± 0.037
23,CUAUACCUCUGGUUCUACUGGGUUACCUAA,0.696 ± 0.053
24,CUUAACCUCUGGAUCUACUGGGUUACACUAA,0.344 ± 0.042

row,Sequence,pre-steady-state target cleavage rate
1,CUUAACCUCUGGAUCUAGUGGGUUACCAAA,0.0597 ± 0.0073
2,CUUUUCCUCUGGAUCUACUGGGUUACCAAA,0.477 ± 0.052
3,CUUAUCCUCUGGAUAUACUGGGUUACCUAA,0.688 ± 0.052
4,CUUUUCCUCUCGAUCUACUGGGUUACCAAA,0.64 ± 0.048
5,CUUAAGGAGAGGAUCUACUGGGUUACCUCA,0.012 ± 0.0055
6,CUAUUCCUCUCGAUCUACUGGGUUACCUUA,0.583 ± 0.056
7,CAUUUCCACUGGAUCUACUGGGUUACCUAA,0.478 ± 0.058
8,CUUAUCCUCUGGAUCAUCUGGGUUACCUAA,0.246 ± 0.028
9,CUAUUCCACUGGAUCUACUGGGUUACCUAA,0.588 ± 0.061
10,CUUAACCUCUGGUUCUACUGGGUUACCUAA,0.479 ± 0.042
11,CUUAAGGUCUGGUUCUAGUGGGUUACCUAA,0.0776 ± 0.014
12,GAAUUCCUCAGGAUCUACUGGGUUACCUAA,0.483 ± 0.048
13,CAAUUCCUCUGGAACUACUGGGUAACCUAA,0.235 ± 0.035
14,CUAUUCCUCUCGGAUCUACUGGGUUACCUAA,0.575 ± 0.089
15,GAAUUCCUCUGGAUUACUGGGUUACCUAA,0.413 ± 0.04
16,CUUAUCCUCUGGAUCUUCUGGGAUACCUAA,0.144 ± 0.025
17,CUAUUCCUCUCGAUCUACUGGGUUACGUAA,0.935 ± 0.047
18,CUAUUCCUCAGGAUCUACUGCGUUACCUAA,0.561 ± 0.069
19,CUUUUCCUCUCGAUCUACUGGGUUACCUUA,0.539 ± 0.05
20,GAAUUCCUCUGGAUUUACUGGGUUACCUAA,0.425 ± 0.073
21,GAAUUCCUCUGGAUCUACUGUGUUACCUAA,0.673 ± 0.06
